Measured values taken from PubChem BioAssay.
Where “and” joins values, the source holds several entries; their conditions need not be identical. Equal entries are not always repeated.

Legend:
[1] = system: Human papillomavirus type 1a protein E7 (residues 44-93); assay: small molecules binding HPV E7 44-93 – biochemical, small-molecule microarray, residues 44-93, 635 nm fluorescence, primary screen (AID 1108); settings: fluorescence 635 nm, higher = more signal;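 also: E7 fragment applied at 1 µg/mL in TBST for 1 h at 4 C; score combines spot fluorescence with its signal to noise ratio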
[2] = hepatitis C replication reporter changes, two-sided – Huh7 cells, luciferase reporter, HCV replication inhibitor project, primary screen (AID 1109); settings: Huh7 HCV replicon luciferase reporter, 48 h; higher = more signal;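 also: huh7 hepatoma cells harbouring a luciferase neomycin HCV replicon reporter; luciferase luminescence as measure of HCV replicon replication; test concentration not given here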
[3] = target: Left-right determination factor 2 (Homo sapiens) (UniProt O00292); assay: small molecules binding LEFTY2 protein – biochemical, small-molecule microarray, 635 nm fluorescence scan, primary screen (AID 1110); settings: higher = more signal
[4] = target: Calmodulin-1 (Homo sapiens) (UniProt P0DP23); assay: small molecules binding calmodulin-1 with EGTA – biochemical, small-molecule microarray, Cy5-labelled CALM1, profiling panel (AID 1111); settings: Cy5-CALM1 binding fluorescence, higher = more signal;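 also: labelled calmodulin applied in Tris saline Tween buffer holding calcium plus EGTA and DTT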
[5] = target: Calmodulin-1 (Homo sapiens) (UniProt P0DP23); assay: small molecules binding Ca-loaded calmodulin-1 – biochemical, small-molecule microarray, Cy5-labelled CALM1, plus calcium, artefact control for SMM control-protein annotation, profiling panel (AID 1112); settings: Cy5-CALM1 binding fluorescence, higher = more signal;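 also: score merges spot fluorescence with signal to noise from triplicate slides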
[6] = probe aWnt5a binding to arrayed compounds – biochemical, biotinylated probe, 635/667 nm fluorescence, primary screen (AID 1113); settings: small-molecule microarray, higher = more signal;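 also: score merges 667 nm fluorescence intensity with signal-to-noise per printed feature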
[7] = probe aShh binding to arrayed compounds – biochemical, biotinylated probe, 635/667 nm fluorescence, primary screen (AID 1114); settings: small-molecule microarray, higher = more signal;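 also: probe is biotin-labelled aShh protein from a stem cell growth factor screen; measures binding of labelled protein to compounds printed on the slide; score merges feature fluorescence at 667 nm with signal-to-noise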
[8] = probe aNog binding to arrayed compounds – biochemical, biotinylated probe, 635/667 nm fluorescence, primary screen (AID 1115); settings: small-molecule microarray, higher = more signal;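 also: probe is biotinylated aNog protein used at 0.15 µg/mL for 1 h at 4 C; z-score combines 667 nm fluorescence of each spot with its signal to noise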
[9] = target: Torsin-1A-interacting protein 1 (Homo sapiens) (UniProt Q5JTV8); assay: compound microarray binding of lysate hLAP1 – cell lysate, small-molecule microarray, COS7 lysate, 635/667 nm fluorescence, primary screen (AID 1116); settings: 635 nm fluorescence, higher = more signal
[10] = target: Alpha-bungarotoxin (Bungarus multicinctus) (UniProt P60615); assay: compounds binding labelled alpha-BTX control protein – biochemical, small-molecule microarray, Alexa647 label, 635/667 nm fluorescence, artefact control for SMM control protein annotation, profiling panel (AID 1117); settings: alpha-BTX-A647 binding fluorescence, higher = more signal
Sequence of Alpha-bungarotoxin (Bungarus multicinctus) (P60615 whole entry, looked up): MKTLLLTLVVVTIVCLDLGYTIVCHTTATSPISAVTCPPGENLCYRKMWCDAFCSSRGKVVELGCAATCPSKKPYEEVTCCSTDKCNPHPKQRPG

Sequence of Torsin-1A-interacting protein 1 (Homo sapiens) (Q5JTV8 whole entry, looked up): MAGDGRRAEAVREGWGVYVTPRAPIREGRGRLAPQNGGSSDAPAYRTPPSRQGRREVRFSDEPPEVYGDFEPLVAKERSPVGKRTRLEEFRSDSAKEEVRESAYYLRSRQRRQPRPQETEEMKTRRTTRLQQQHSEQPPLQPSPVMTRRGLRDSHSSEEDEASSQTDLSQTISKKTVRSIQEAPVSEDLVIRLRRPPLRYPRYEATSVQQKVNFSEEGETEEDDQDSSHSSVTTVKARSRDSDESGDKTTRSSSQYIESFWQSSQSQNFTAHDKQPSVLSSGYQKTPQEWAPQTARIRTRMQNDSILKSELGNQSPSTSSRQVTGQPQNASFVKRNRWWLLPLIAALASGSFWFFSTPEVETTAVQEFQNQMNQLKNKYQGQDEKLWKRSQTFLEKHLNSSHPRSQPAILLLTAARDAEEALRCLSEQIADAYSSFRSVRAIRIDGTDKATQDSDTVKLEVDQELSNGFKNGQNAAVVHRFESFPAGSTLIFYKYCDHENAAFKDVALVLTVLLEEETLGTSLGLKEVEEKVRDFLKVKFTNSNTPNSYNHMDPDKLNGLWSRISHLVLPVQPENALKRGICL
Sequence of Left-right determination factor 2 (Homo sapiens) (O00292 whole entry, looked up): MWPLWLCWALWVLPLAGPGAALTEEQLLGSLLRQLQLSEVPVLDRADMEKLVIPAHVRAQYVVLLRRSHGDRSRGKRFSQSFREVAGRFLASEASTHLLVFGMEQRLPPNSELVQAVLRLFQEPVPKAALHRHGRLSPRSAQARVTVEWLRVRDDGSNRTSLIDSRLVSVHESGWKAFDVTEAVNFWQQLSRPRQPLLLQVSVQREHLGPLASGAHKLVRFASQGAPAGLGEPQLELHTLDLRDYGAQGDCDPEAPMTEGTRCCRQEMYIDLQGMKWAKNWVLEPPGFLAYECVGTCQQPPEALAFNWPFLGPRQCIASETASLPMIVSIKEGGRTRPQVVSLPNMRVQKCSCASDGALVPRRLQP

Row | SMILES | composite z-score [1] | z-score [2] | composite z-score [3] | composite z-score [4] | composite z-score [5] | composite z-score [6] | composite z-score [7] | composite z-score [8] | composite z-score [9] | composite z-score [10]
1 | CC(CO)N1C(=O)[C@@H]2C3C(=O)OCCC=C[C@H]3OC23C=CCN(Cc2ccccc2)C(=O)[C@@H]13 (stereo not given in full) | 0.0364 and -1.19 | -1.12 and -0.667 | -1.26 and -1.45 | -0.792 and 0.0954 | -0.803 and 0.748 | -0.154 and -0.21 | -0.291 and -0.154 | 0.211 and -0.246 | 1.29 and -0.62 | -1.73 and -0.88
2 | CC(CO)N1C(=O)[C@@H]2C3C(=O)OCCC=C[C@H]3OC23C=CCN(C(C)(C)C)C(=O)[C@@H]13 (stereo not given in full) | -0.925 and -1 | -0.319 and -0.502 | -1.51 and -0.114 | -0.286 and -0.991 | 1.02 and -1.03 | -0.222 and -0.0584 | -0.168 and -0.0553 | -0.219 and -0.46 | 0.232 and 1.48 | -2.94 and -0.198
3 | C[C@@H](ON=C1[C@H]2CCn3c(=O)n(-c4ccccc4)c(=O)n3[C@H]2[C@H](O)[C@@H]2O[C@H]12)c1cn([C@H](CO)Cc2ccccc2)nn1 | 0.46 | -3.71 | 0.605 | 0.0208 | -0.549 | -0.148 | -0.358 | -0.364 | -0.0609 | 0.24
4 | C=CCN(C(=O)C(c1cccs1)N(CCOCCO)C(=O)/C=C\C(=O)O)C(C)(C)C (stereo not given) | -1.34 and -0.3 | 0.399 and -0.274 | -2.67 and -2.46 | -1.36 and -0.361 | -0.183 and 0.48 | -0.154 and -0.239 | -0.174 and 0.151 | -0.0689 and 0.106 | 0.17 and -0.417 | -2.22 and -0.34
5 | CCN1C(=O)[C@H]2[C@H]3[C@H](O)[C@H](O)CC(=NOC[C@@H](O)COCc4ccco4)[C@@H]3CC[C@H]2C1=O | -1.08 and -1.63 | 0.0085 and 1.42 | 1.32 and 0.764 | -1.05 and -0.872 | -1.72 and -1.74 | -0.0721 and -0.232 | -0.145 and -0.138 | 0.0326 and -0.0236 | 0.205 and -0.291 | 0.0851 and -0.421
6 | C=CCN(C(=O)C(c1cccs1)N(C(=O)/C=C\C(=O)O)c1c(Cl)cccc1CO)c1ccc(OC)cc1 (stereo not given) | -0.523 and -0.539 | -0.16 and -0.604 | -2.96 and -1.51 | -0.0794 and -0.107 | 1.06 and 0.804 | -0.285 and -0.096 | -0.0011 and 0.173 | 0.709 and -0.0216 | 1.81 and -0.188 | -1.73 and -0.053
7 | C=CCN(CCCC)C(=O)C1N(CCCCCCO)C(=O)C2C(C(=O)O)C3C=CC21O3 (stereo not given) | -0.498 and -0.27 | 0.227 and -0.883 | -3.06 and -3.09 | -0.494 and -0.605 | 0.169 and 0.392 | -0.184 and -0.226 | 0.0048 and -0.138 | -0.349 and -0.318 | -0.423 and 0.349 | -1.1 and -1.81
8 | C=CCN1C(=O)[C@]2(O[C@H](CCn3cc(CCO)nn3)[C@@H]([Si](C)(C)c3ccc(OC)cc3)[C@@H]2C)c2cc(N3C(=O)c4cccc5cccc3c45)ccc21 | 1.33 and 0.725 | -5.11 and -5.13 | 0.238 and -0.0491 | 0.345 and 0.772 | -0.0218 and 0.227 | -0.0203 and 0.0079 | 0.0048 and 0.14 | -0.136 and -0.0115 | 1.11 and 0.749 | 0.334 and 0.366
9 | CO[C@H]1COC(=O)CC=C[C@@H](C)COC(=O)[C@H](CCSC)NC(=O)CC=C[C@@H]1C | -0.467 and -0.849 | -0.0216 and -0.567 | 1.6 and 1.71 | -0.957 and -2.78 | -1.75 and -3.46 | -0.136 and -0.197 | -0.138 and -0.34 | -0.385 and -0.754 | 0.995 and 0.363 | -0.933 and -1.69
10 | Cc1ccc(S(=O)(=O)OC[C@@H]2CN3[C@@H](CC[C@@H](C)[C@@H]3c3ccc(Br)cc3)C(=O)O2)cc1 | 0.574 and 0.644 | -0.796 and -0.729 | 0.57 and 0.483 | 0.192 and 0.679 | 0.2 and -0.302 | -0.0704 and 0.0194 | -0.237 and -0.16 | -0.172 and -0.0898 | 0.301 and 0.359 | 0.153 and 0.448
11 | C=CCN(CCCCC)C(=O)C(c1cccs1)N(C(=O)/C=C\C(=O)O)c1ccc(CCO)cc1 (stereo not given) | 0.0979 and -0.457 | -0.779 and -0.741 | -3.06 and -2.73 | -0.783 and -0.531 | 0.0708 and 0.542 | -0.284 and -0.211 | 0.289 and -0.154 | -0.23 and -0.241 | -0.755 and -0.0484 | -0.89 and -0.874
12 | COC(=O)C1=C(C)N(Cc2ccccc2)[C@]23O[C@](C(=O)OC)(C(=O)N2[C@@H]1c1ccccc1)[C@H]1C(=O)N(C)C(=O)[C@H]13 | 0.866 and 0.534 | -1.01 and 0.238 | 1.15 and 0.687 | 0.949 and -0.202 | 0.29 and -0.107 | -0.16 and -0.0165 | -0.237 and 0.165 | -0.108 and -0.0008 | 0.384 and 0.73 | 0.0312 and -0.0037
13 | C=CCN(C(=O)C1N(CCCCCCO)C(=O)C2C(C(=O)O)C3C=CC21O3)c1ccc(OC)cc1 (stereo not given) | -0.862 and -1.21 | -0.67 and -0.824 | -3.9 and -3.75 | -0.0411 and -1.13 | 0.734 and 0.0742 | -0.224 and -0.124 | -0.0011 and 0.551 | 0.692 and 0.838 | 2.83 and 1.74 | -2.05 and -1.37
14 | CO[C@H]1COC(=O)[C@H](C)NC(=O)CC=C[C@@H](C)[C@H](OC)COC(=O)CC=C[C@@H]1C | -1.05 | -0.885 | 0.955 | -0.884 | -0.822 | -0.0944 | -0.0337 | -0.198 | 0.169 | -0.0006
15 | Cc1cc2c(nc1C)CCCN2CC(O)CN1CCCc2nc(-c3ccc(Br)cc3)ccc21 (stereo not given) | 1.32 and 1.19 | -1.3 and -2.09 | 0.917 and 0.75 | 0.645 and 1.01 | -0.0329 and 0.151 | 0.361 and 0.499 | 0.641 and 1.58 | 0.676 and 1.1 | 0.126 and 1.1 | 1.92 and 2.78
16 | C[N+](C)(C)CCCCCCNC(=O)[C@H]1C[C@H]2C(=O)N[C@@H](CCCC[N+](C)(C)C)C(=O)N2[C@H]1c1cccc(OCCO)c1 | 0.519 and 0.362 | 1.38 and 1.18 | 1.35 and 1.04 | -0.742 and -0.31 | -0.458 and 0.0972 | -0.0981 and -0.0478 | -0.291 and -0.167 | -0.0855 and 0.304 | 0.953 and 0.544 | 0.433 and -0.3
17 | CC(C)C(=O)N[C@@H]1CCCN1C(=O)C=Cc1ccccc1 | 0.734 | -1.05 | 0.85 | 0.0331 | -1.12 | -0.0704 | -0.138 | 0.173 | 0.587 | 0.289
18 | C=CCN(CCCCC)C(=O)C1N(CCOCCO)C(=O)C2C(C(=O)O)C3C=CC21O3 (stereo not given) | -1.53 and -0.495 | -0.586 and 0.715 | -2.78 and -1.83 | -0.368 and -0.355 | 1.01 and 1.07 | -0.276 and -0.328 | 0.0048 and -0.124 | -0.149 and -0.201 | -1.04 and 1.94 | -1.16 and -3.11
19 | C=C[C@@H](OC)[C@H](O)c1ccc(OC)c(O)c1 | -0.306 and -0.0635 | 0.552 and -0.127 | 0.861 and -0.46 | -1.19 and -1.42 | -0.799 and -0.187 | -0.293 and -0.208 | -0.289 and -0.138 | -0.321 and -0.347 | 0.0742 and 0.111 | -0.397 and 0.989
